# High-throughput results as filed in PubChem BioAssay.
# GALK inh: qHTS Assay for Inhibitors of Human Galactokinase (GALK); AID 1868, 2009; Purified GALK, Kinase-Glo residual ATP luminescence; Potency, µM (top dose mostly 57.5 µM), without a hit: at the highest dose activity change, negative = inhibition, actives largely listed as inhibitors; P51570; actives 0.007% (n = 270,000); note: % is set by controls: 0 for no effect and ±100 for the full control effect
#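 GALK at 5 nM final was combined with compound, 35 uM ATP and 100 uM galactose in HEPES pH8.0 with MgCl2 and DTT. The reaction ran one hour at room temperature before luminescent ATP detection.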
# ClpP mod: qHTS Assay for Activators of ClpP | Potency, µM (series often up to 57.5 µM), for the others: at the top dose activity change, negative = active | purified B. subtilis ClpP, FRET peptide cleavage, 20 min | actives 1.9% (n = 340,000) | ATP-dependent Clp protease proteolytic subunit (Bacillus subtilis (strain 168)), P80244; active = well fitted falling curve with a large enough effect; inconclusive = small, poorly fitted or top-dose-only effect; inactive = no such curve, though single readings can be large or run the other way; note: the source files actives as falling curves though it sought activators and does not explain the sign; nearly all actives have a fitted effect of over 65% in size
# Target sequence (P80244 whole entry, looked up): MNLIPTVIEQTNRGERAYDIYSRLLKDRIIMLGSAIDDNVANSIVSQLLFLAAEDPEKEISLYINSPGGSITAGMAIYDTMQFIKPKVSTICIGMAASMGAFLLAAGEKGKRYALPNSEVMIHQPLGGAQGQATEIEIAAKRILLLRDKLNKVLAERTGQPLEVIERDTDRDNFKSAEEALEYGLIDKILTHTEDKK
#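 FRET quenching reversal measured ClpP activation: 10 microg/mL B. subtilis ClpP at pH 8 with the FRET-FV decapeptide, read at 430 nm after 320 nm excitation. The 20-min minus 0-min signal was scaled between DMSO/no-enzyme wells and ADEP (5.8 microM final).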
# USP2a block: qHTS Assay for Inhibitors of Ubiquitin-specific Protease USP2a Using CHOP2 as the Reporter; actives 0.01% (n = 330,000); Ubiquitin carboxyl-terminal hydrolase 2 (Homo sapiens), O75604; Potency, µM (series often up to 38.3 µM), for inactives: top-dose activity change, negative = inhibition, actives largely listed as inhibitors; USP2 core, Ub-CHOP2 coupled fluorogenic reporter, 485/531;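 note: plate controls were DMSO wells for no effect and full inhibition by NEM control for full effect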
#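 USP2 core (10nM final) preincubated 30min RT with compound in 20mM Tris-HCl pH 8.0, 2mM CaCl2, 2mM beta-mercaptoethanol, 0.05% CHAPS; 25nM Ub-CHOP2 plus 25nM reporter substrate added, fluorescence (Ex485/Em531) read after 60min.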
# Eya2 phos inh: qHTS Assay for Inhibitors of the Phosphatase Activity of Eya2 | actives 0.006% (n = 330,000) | recombinant Eya2, OMFP fluorescence dephosphorylation (OMFP is methylfluorescein phosphate) | AID 488837, 2010 | Potency, µM (titrated, usually from 76.9 µM), for inactives: at the top dose activity, negative = inhibition, usual class: inhibitors; note: % is set by controls: 0 for no effect and ±100 for the full control effect
#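 Eya2 (0.2 uM) preincubated 10 min at ambient with compound, then OMFP substrate added at 50 uM; 10 min reaction in 50 mM HEPES pH 7.5, 50 mM NaCl, 5 uM MgCl2, 0.05% BSA, 1 mM DTT. Fluorescence read at Ex 485/Em 525 nm.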
# Starred values were filed as active, the others as inactive; ? = inconclusive; . = no result given; ! = repeats disagree. This is one part of a sample in which hits are shown more often than they occur. Unless noted, calls come from the whole dose curve; as a rule, active = well fitted inhibition curve with a large enough effect; inconclusive = small, poorly fitted or top-dose-only effect, or effect the other way; inactive = flat fitted curve, though single readings scatter. Potency is the fitted concentration of half-maximal effect.
SMILES,GALK inh,ClpP mod,USP2a block,Eya2 phos inh
CCOc1ccc(NS(=O)(=O)c2ccc(OCC)c3ncccc23)cc1,0%,-1%,1%,-2%
CC(NCC1COc2ccccc2O1)C1COc2ccccc2O1 (stereo not given),.,.,-7%,-3%
CCCc1c(C)c2ccccc2[nH]c1=O,3%,-18%,-1%,4%
c1ccc(C(c2ccccc2)N2CCN(C(c3ccccn3)c3nnnn3C3CCCC3)CC2)cc1 (stereo not given),-1%,22µM*,0%,0%
COc1cnc(N(C)C)nc1Sc1ccc(Cl)cc1,-2%,32µM*,1%,-4%
CCOC(=O)c1cnc(SC)nc1Sc1ccccc1Cl,1%,1%,-5%,-8%
CCOC(=O)c1c(-c2ccc(C)cc2)cn2ccccc12,1%,13µM*,-5%,-12%
CC(Oc1ccccc1)C(=O)N1CCC2(CC1)CC(=O)c1ccccc1O2 (stereo not given),.,25µM*,-1%,10%
O=C(N1CCN(Cc2ccccc2)CC1)C(Cl)(Cl)Cl,-2%,13µM*,-1%,2%
COc1cc(OC)c(-c2nn3c(-c4ccco4)nnc3s2)cc1OC,-2%,28µM*,-1%,1%
CCNS(=O)(=O)c1ccc2c3c(cccc13)C(=O)N2,0%,32µM*,1%,27%
CCCN1CCN(C(=O)Cn2c(-c3cccs3)cc3cc(F)ccc32)CC1,.,4%,.,.
COc1ccc(/C=C/c2nnc(NC(=O)COc3ccc(C)cc3)s2)cc1,0%,16µM*,0%,-15%
Cc1nnc2sc(-c3cccc4ccccc34)nn12,3%,22µM*,3%,17%
O=C(NCc1ccncc1)c1ccc(-c2ccc(F)c(F)c2)c2ccoc12,.,4%,.,.
CCCCCCC[n+]1ccc(/C=C/c2c[nH]c3ccccc23)c2ccccc21,.,4%,.,.
Cc1cc(C)nc(N2CCCC(C(=O)NCCc3ccc(F)cc3)C2)n1 (stereo not given),5%,11µM*,3%,-6%
CCOc1ccc(C(=O)N(Cc2ccc(OC)cc2)Cc2cc3cc(OC)ccc3[nH]c2=O)cc1,-5%,32µM*,0%,-21%
COc1cccc(CNC(=O)[C@H](CCSC)NC(=O)N2CCn3c2nc2ccccc23)c1,15%,-2%,5%,-6%
CCOc1ccc(Cn2c(-c3ccc(OCC)c(OC)c3)nc3ccccc32)cc1OC,.,-10%,.,.
CCC1=C(OC(=O)N(CC)CC)N2C(=O)OC(=NCc3ccccc3)[C@]2(C)[C@H]2C1=CC[C@H]1C(=O)N(CC)C(=O)[C@H]12,5%,2%,-3%,0%
O=C1OCc2cccc3cccc1c23,-2%,-4%,2%,2%
CCCC(=O)Nc1c(-c2ccccc2OC)c(=O)c2ccccc2n1C,1%,1%,3%,18%
N#Cc1nc(-c2ccc(OCc3ccc(Cl)cc3)cc2)oc1NCCCn1ccnc1,2%,25µM*,-1%,-1%
COc1ccc(/C=N/NC(=O)c2ccc(=O)n(C)c2)cc1OC,1%,.,8%,8%
SMILES,GALK inh,ClpP mod,USP2a block,Eya2 phos inh
CCCn1c(SCC#N)nc2c(c1=O)C1(CCCC1)Cc1ccccc1-2,0%,-18%,4%,-11%
CCOC(=O)c1c(NC(=O)c2ccoc2C)sc(C)c1C,-2%,8.9µM*,2%,20%
Cc1c(NC(=O)c2ccc(Br)s2)c(=O)n(-c2ccccc2)n1C,7%,0%,-1%,-10%
Cc1ccc(C=Nc2ccccc2C(N)=O)s1,.,8.9µM*,3%,2%
Cc1cccc(/C=N/NC(=O)Cc2cccs2)c1,0%,.,0%,-21%
O=C(c1ccc(Cn2c(=S)[nH]c3ccc(N4CCOCC4)cc3c2=O)cc1)N1CCN(c2ccc(F)cc2)CC1,-2%,20µM*,3%,-3%
O=C(COc1ccc2ccc(=O)oc2c1)NC1CCCCC1,.,10µM*,-3%,-3%
O=C(Nc1cccc(O)c1)C1CCCN1C(=O)OCc1ccccc1 (stereo not given),1%,28µM*,-1%,-10%
CC1=C(C#N)C(C)C2=C(CC(C)(C)CC2=O)N1 (stereo not given),0%,18µM*,3%,-1%
